# Bioassay records: PubChem, several laboratories
# NR2F2 inh = NR2F2 transcriptional activity inhibitors, primary screen, cell-based, luciferase reporter, HEK293T, luminescence. HEK293T NGFI-A luciferase reporter. inhibition, % at 8.6 µM. 0.7% of 370,000 active. AID 686940, 2013;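 active = inhibition above a per-plate cutoff, mean inhibition of test wells between control levels plus 3 SD, cut at about 38% in these data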;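 note: cells cotransfected with COUP-TFII expression vector driving the NGFI-A reporter; 0% = median of COUP-TF2 test wells and 100% = reporter-only cells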
# Target sequence (P24468 whole entry, looked up): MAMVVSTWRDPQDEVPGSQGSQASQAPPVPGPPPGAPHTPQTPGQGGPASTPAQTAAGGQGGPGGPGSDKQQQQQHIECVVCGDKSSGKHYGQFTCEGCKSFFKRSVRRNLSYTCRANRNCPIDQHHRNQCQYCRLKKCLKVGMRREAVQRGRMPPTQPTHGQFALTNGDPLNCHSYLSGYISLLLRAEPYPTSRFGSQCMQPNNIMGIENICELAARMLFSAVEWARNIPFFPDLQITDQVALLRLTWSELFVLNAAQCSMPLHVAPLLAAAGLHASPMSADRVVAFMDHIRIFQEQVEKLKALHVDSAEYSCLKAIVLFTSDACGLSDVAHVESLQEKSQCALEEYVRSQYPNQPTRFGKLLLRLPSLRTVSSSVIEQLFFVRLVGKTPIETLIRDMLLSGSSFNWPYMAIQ
# NCOA1 inh = SRC1 coactivator transcriptional activity inhibitors, primary screen, cell-based, luminescence | inhibition, % at 3.6 µM | HEK293 GAL4-SRC1 luciferase reporter | Nuclear receptor coactivator 1 (Homo sapiens), Q15788 | 0.12% of 360,000 active;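 active = inhibition above the campaign mean plus 3 SD, with each screening campaign given its own cutoff, cut at about 60% in these data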;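 note: 0% = DMSO treated cells and 100% = gossypol at 36 µM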
# NCOA3 inh = SRC3 coactivator transcriptional activity inhibitors, primary screen, cell-based, luminescence. 0.17% of 360,000 active. AID 588352, 2011. inhibition, % at 3.6 µM. Nuclear receptor coactivator 3 (Homo sapiens), Q9Y6Q9. HEK293 GAL4-SRC3 luciferase reporter;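 active = inhibition above a per-campaign cutoff, the mean of all compounds plus 3 SD, cut at about 60% in these data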;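 note: 0% = DMSO-treated cells and 100% = gossypol-treated cells at 36 µM; higher means less SRC3-driven luciferase light from the GAL4 reporter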
# SRC2 inh = inhibition of GAL4-SRC2 driven luciferase reporter, primary screen, SRC2 inhibitor project, cell-based, luminescence; Nuclear receptor coactivator 2 (Homo sapiens), Q15596; 0.17% of 370,000 active; inhibition, % at 9 µM; HEK293 GAL4-SRC2 luciferase reporter;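 active = inhibition above the mean inhibition of all tested compounds plus 3 SD, set per campaign, cut at about 52% in these data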;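 note: 0% = DMSO treated cells and 100% = cells given Gossypol at 36 µM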
# LRH-1 inv ag = LRH-1 (NR5A2) inverse agonists, primary screen, cell-based, luminescence, HEK293T, StAR-luciferase reporter | Nuclear receptor subfamily 5 group A member 2 (Homo sapiens), O00482 | LRH-1 transfected, 24 h | inhibition, % at 3.6 µM | 0.13% of 360,000 active | AID 602396, 2012;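 active = inhibition above the mean inhibition of all tested compounds plus 3 SD, cut at about 73% in these data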;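 note: 0% = DMSO wells and 100% = reporter-only cells lacking LRH-1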
# Gli-Sufu antag = Gli-Sufu pathway antagonists, primary screen, luciferase luminescence, Sufu-KO-LIGHT cells, uHTS; 0.74% of 340,000 active; inhibition, % at 5 µM; Sufu-KO-LIGHT fibroblasts, Gli luciferase reporter luminescence;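 active = inhibition above about 55%, limit read from the data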;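 note: 0% = DMSO-treated cells and 100% = wells with medium but no cells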
# Gli-Sufu confirm = Gli-SUFU pathway antagonists, confirmation, single concentration, luciferase luminescence, Sufu-KO-LIGHT cells. shares compounds with Gli-Sufu antag. Gli luciferase reporter. inhibition, % at 5 µM. 40% of 2,500 active;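 active = mean inhibition at 5 µM reaching about 45%, limit read from the data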;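 note: plate controls were DMSO-treated cells for no effect and wells lacking cells for full effect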
# SufuKO cytotox = cytotoxicity in Sufu-KO-LIGHT cells, confirmation, cytotoxicity control for Gli-SUFU antagonist project, cell-based, ATP luminescence, single concentration; shares compounds with Gli-Sufu antag; cytotoxicity, % at 5 µM; 32% of 2,500 active; AID 651994, 2013;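 active = mean cytotoxicity at 5 µM above about 25%, limit read from the data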;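 note: cells exposed to compound overnight for roughly 16 to 18 hours; plate controls were DMSO wells with cells for no effect and medium without cells for full effect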
# Wnt3a counter = Wnt3a reporter signal inhibition, confirmation, counter-screen for Gli-SUFU antagonist project, Wnt-LIGHT cells, luminescence, single concentration; 20% of 2,500 active; shares compounds with Gli-Sufu antag; inhibition, % at 6.25 µM; Wnt3a-driven luciferase reporter; AID 651995, 2013;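 active = mean inhibition above about 25%, limit read from the data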
# * hit, by the source's call; x = no result given. Hits are enriched below; roughly 1.3% of the tested compounds scored in any of these assays.
SMILES,NR2F2 inh,NCOA1 inh,NCOA3 inh,SRC2 inh,LRH-1 inv ag,Gli-Sufu antag,Gli-Sufu confirm,SufuKO cytotox,Wnt3a counter
COc1ccc(S(=O)(=O)NC2CCCCC2)cc1C(=O)N1CCCCC1,14.6,-3.2,14.4,7.7,12.2,-3.6,x,x,x
Cc1cc(C)nc(/N=C(\N)Nc2ccccc2-c2ccccc2)n1,12.2,-13.4,33.9,22.9,6.9,59.7*,42.8,12.0,-16.1
CC(=O)N1CCN(C(=O)CN2C(=O)NC(C)(c3ccc4ccccc4c3)C2=O)CC1 (stereo unspecified),1.7,0.7,2.2,-13.0,20.3,-0.7,x,x,x
CCCC(=O)Nc1c2c(nn1-c1ccc(OC)cc1)CS(=O)C2 (stereo unspecified),9.2,-5.3,-17.7,6.2,-3.1,50.9,8.0,18.1,-0.2
CCOC(=O)c1c(C2COc3ccccc3O2)csc1N (stereo unspecified),-2.8,3.9,7.4,-5.7,-1.4,54.6,12.8,28.9*,-18.7
O=C(Nc1ccccc1)OCCN1C(=O)CCC12CCC(c1ccccc1)CC2 (stereo unspecified),-17.1,x,x,-9.1,x,x,x,x,x
O=C(O)C1C2C=CC(C2)C1C(=O)Nc1ccc2c(c1)OCCO2 (stereo unspecified),x,58.8,50.4,x,24.6,59.9*,16.2,19.7,54.4*
CSCCC(NS(=O)(=O)c1ccc(Cl)cc1)C(=O)OCC(=O)NC1CC1 (stereo unspecified),4.4,-7.3,18.4,-45.9,-11.6,31.6,x,x,x
Cc1ccc(C)c(CN2C(=O)COc3ccc(C(=O)c4ccccc4C(=O)O)cc32)c1,5.5,-4.7,14.5,-16.5,6.7,52.8,19.9,5.2,-7.0
CC(C)c1ccc(CNc2nc(NCC3CC3)nc3ccsc23)cc1,30.8,-1.7,-8.5,17.9,12.8,x,x,x,x
CCO[C@H]1OC(C(=O)N2CCOCC2)=C[C@@H](C2CC2)[C@@H]1CCCO,11.8,-81.8,-0.8,-11.7,1.3,98.7*,25.6,-5.5,0.0
CC(C)C[C@H]1COc2cccc(N3CCSCC3)c2S(=O)(=O)N1C,10.4,x,x,-4.0,x,x,x,x,x
O=C(c1ccncc1)N1CCC(Oc2cccnc2)CC1,-1.5,x,x,22.4,x,x,x,x,x
O=C(c1ccccc1)N1CCC(Oc2cccnc2)CC1,14.9,x,x,-11.5,x,x,x,x,x
CCOC(=O)C1=C(C)N(c2ccccc2)C(=O)C1,-5.8,-11.3,-18.8,16.1,0.9,76.1*,23.9,10.8,5.7
Cc1ccc(CNC(=O)CN(c2ccc(C)cc2)S(=O)(=O)c2c(C)n[nH]c2C)cc1,-2.7,9.8,-6.9,13.3,4.1,57.2*,26.1,8.7,37.2*
CC(C)C[C@@H]1COc2cc(Br)ccc2S(=O)(=O)N1Cc1cn(Cc2ccccc2)nn1,-3.2,x,x,14.3,x,x,x,x,x
CC1=CC2C3C(=O)N(c4ccccc4)C(=O)C3C1C(=O)C2(O)C(C)C (stereo unspecified),17.4,x,x,-1.7,x,x,x,x,x
CCOCCCNC(=O)c1cc2sc(Cl)cc2n1CC,-25.1,-1.9,-1.8,-15.6,-15.0,59.3*,20.5,12.1,-47.5
Cc1c(CCOC(=O)C23CC4CC(CC(C)(C4)C2)C3)sc[n+]1Cc1ccccc1,2.2,5.7,16.9,9.2,19.1,54.6,56.5*,9.0,-48.8
CCOC(=O)c1oc2ccc(S(=O)(=O)n3nc(-c4ccc(Cl)cc4)cc3N)cc2c1C,-8.6,14.1,-10.7,-8.9,-5.8,54.4,8.0,18.5,-10.9
COc1ncc(-c2ccc(N3C(c4ccsc4)=Cc4ccccc4C3CC(C)=O)cc2)cn1 (stereo unspecified),-7.9,x,x,-23.5,-13.1,x,x,x,x
CCOC(=O)COc1cccc2c(=O)n(CC(=O)N3CCC(C)CC3)ccc12,7.9,-17.0,-1.9,-16.1,16.5,-1.9,x,x,x
C=CCn1c(SCC(=O)Nc2ccccc2-c2ccccc2)nnc1-c1ccccc1,22.4,x,x,-3.5,x,x,x,x,x
COc1ccc(N2CCN(CCCNC(=O)Cc3ccc(C(F)(F)F)cc3)CC2)cc1,-16.0,x,x,-5.1,x,x,x,x,x
SMILES,NR2F2 inh,NCOA1 inh,NCOA3 inh,SRC2 inh,LRH-1 inv ag,Gli-Sufu antag,Gli-Sufu confirm,SufuKO cytotox,Wnt3a counter
O=C(c1ccc(C#Cc2ccccc2)cc1)N1CCC(O)CC1,-18.0,x,x,-51.4,x,x,x,x,x
O=C(NCCOC(=O)c1ccc(C(=O)OCCNC(=O)c2ccccc2)o1)c1ccccc1,-3.7,-7.7,8.5,-9.0,9.7,54.1,13.2,4.9,4.2
Cc1ccc2[nH]c3c(N4CCN(Cc5ccccc5)CC4)ncnc3c2c1,30.8,-55.6,7.3,18.6,-1.9,53.4,53.4*,37.3*,-5.2
COc1ccc(S[C@]2(C(=O)N3CCOCC3)CC(=O)N(c3ccc(Cl)cc3)[C@@H]2c2ccc(OC)cc2)cc1,-1.4,x,x,5.7,x,x,x,x,x
CCOC(=O)N1CCN(C(=O)Cn2ccc3c(OC)cccc3c2=O)CC1,6.0,15.9,8.8,-4.0,9.7,53.8,21.5,0.2,10.2
Cc1ccc(Cl)cc1NC(=O)c1cc2ccccc2cc1O,22.7,-15.9,-9.1,-13.8,-19.1,60.7*,70.9*,26.3*,56.2*
Oc1ccc(/C=N/Nc2nccnc2Cl)c(O)c1,-46.1,-39.7,-2.9,7.4,-59.5,44.9,x,x,x
COc1nnc(-c2ccc(N3CCCCC3)c(N)c2)c2ccccc12,-3.9,4.6,-30.6,-27.1,-22.8,52.9,59.4*,19.3,-36.4
Cc1cccc(N2CCN(C(=O)c3cc(S(=O)(=O)N4CCOCC4)cn3C)CC2C)c1 (stereo unspecified),-0.7,14.5,15.8,-11.1,-1.7,58.3*,14.5,0.6,9.6
COC(=O)[C@]12C[C@H](CC(=O)NCCC(C)C)C(=O)N(CCc3ccc(OC)c(OC)c3)C1=C[C@H](C(C)C)O[C@@H]2C1CC1,1.0,x,x,24.0,x,x,x,x,x
C/C(N)=C(/C#N)C(=O)COC(=O)c1ccncc1,7.9,0.5,6.3,-8.7,18.4,95.1*,8.1,21.6,-3.7
CCOc1ccc(S(=O)(=O)NCc2ccccn2)cc1,3.8,-4.7,-4.3,19.9,1.4,-2.8,x,x,x
